Assay results published in ChEMBL document CHEMBL1201862, “PubChem BioAssay data set” (2004).
The whole screen tested about 400,000 compounds, of which about 2,100 (0.53%) were called active. About 14% were inconclusive and are not listed. The sample holds actives, similar compounds and a random draw of the others, so the mix is not that of the screen. No rule for the calls is given here.

Biological target: Ataxin-2 (Homo sapiens) (UniProt Q99700)
Experiment: qHTS for Inhibitors of ATXN expression.
Format: functional

Sequence of Ataxin-2 (Homo sapiens) (Q99700 whole entry): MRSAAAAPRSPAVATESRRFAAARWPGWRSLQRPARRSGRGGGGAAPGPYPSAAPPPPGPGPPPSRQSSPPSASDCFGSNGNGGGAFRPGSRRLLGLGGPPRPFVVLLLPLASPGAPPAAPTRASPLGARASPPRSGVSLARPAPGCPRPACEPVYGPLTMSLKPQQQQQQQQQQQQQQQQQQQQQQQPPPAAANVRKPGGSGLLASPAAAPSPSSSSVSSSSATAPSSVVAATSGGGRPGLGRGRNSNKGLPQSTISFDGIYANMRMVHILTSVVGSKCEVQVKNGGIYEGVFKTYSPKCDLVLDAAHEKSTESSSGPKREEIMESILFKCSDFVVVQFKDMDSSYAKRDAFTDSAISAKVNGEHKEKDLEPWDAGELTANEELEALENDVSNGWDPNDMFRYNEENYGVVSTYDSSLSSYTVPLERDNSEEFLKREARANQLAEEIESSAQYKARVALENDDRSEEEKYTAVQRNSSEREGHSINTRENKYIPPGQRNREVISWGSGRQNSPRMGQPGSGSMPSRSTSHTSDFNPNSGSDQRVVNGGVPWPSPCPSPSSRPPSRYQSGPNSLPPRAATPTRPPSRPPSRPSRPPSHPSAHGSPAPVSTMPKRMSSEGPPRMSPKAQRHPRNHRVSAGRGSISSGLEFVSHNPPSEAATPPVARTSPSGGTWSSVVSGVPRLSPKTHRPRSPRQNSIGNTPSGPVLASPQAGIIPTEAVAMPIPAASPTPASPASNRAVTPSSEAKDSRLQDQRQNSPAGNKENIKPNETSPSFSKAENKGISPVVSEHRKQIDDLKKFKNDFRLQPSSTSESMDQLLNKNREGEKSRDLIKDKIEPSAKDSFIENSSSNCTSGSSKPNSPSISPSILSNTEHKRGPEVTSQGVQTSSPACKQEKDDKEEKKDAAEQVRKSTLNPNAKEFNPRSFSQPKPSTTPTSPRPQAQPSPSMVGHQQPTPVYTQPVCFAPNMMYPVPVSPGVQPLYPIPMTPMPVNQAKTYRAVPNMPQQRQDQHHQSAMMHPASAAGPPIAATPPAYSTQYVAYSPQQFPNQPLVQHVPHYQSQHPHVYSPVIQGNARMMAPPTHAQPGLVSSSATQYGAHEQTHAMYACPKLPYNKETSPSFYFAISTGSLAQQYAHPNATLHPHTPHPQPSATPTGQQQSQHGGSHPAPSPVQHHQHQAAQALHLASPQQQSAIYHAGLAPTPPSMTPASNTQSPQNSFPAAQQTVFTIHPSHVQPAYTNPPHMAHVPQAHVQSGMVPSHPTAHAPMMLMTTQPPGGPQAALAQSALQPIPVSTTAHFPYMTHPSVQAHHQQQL

SMILES | Potency
O=C1CCCC(O)=C1C1C2=C(CCCC2=O)OC2=C1C(=O)CCC2 | inactive
COc1ccc([C@@H](C)NC(=O)CCc2nnc(-c3cc(C)on3)o2)cc1 | inactive
CC[C@@H]1CC=C[C@H]2[C@H]1C(=O)N(Cc1ccccc1)[C@H]2c1ccoc1 | 35.5 µM (active)
COc1ccc(Cn2c(C(=O)O)c(CNCCc3cc(OC)ccc3OC)c3ccc(C)cc32)cc1 | 22.4 µM (active)
N#Cc1cc2c(=O)n3ccccc3nc2n(Cc2ccco2)/c1=N/C(=O)c1ccco1 | inactive
CCCOc1ccc(C(=O)NNC(=S)NC(=O)CC)cc1 | 31.6 µM (active)
CC(=O)c1cccc(NC(=O)/C=C/c2ccc([N+](=O)[O-])s2)c1 | 5.97 µM (active)
CCCCCCc1cc2cc(S(=O)(=O)c3ccc(Cl)cc3)c(=O)oc2cc1O | inactive
O=C(OCCN1C(=O)c2cccc3c(N4CCOCC4)ccc(c23)C1=O)c1cccc(Cl)c1 | inactive
Nc1c(S(=O)(=O)c2cccs2)c2nc3ccccc3nc2n1/N=C/c1cccc(O)c1 | 39.8 µM (active)
COCCCn1/c(=N/C(C)=O)c(C#N)cc2c(=O)n3cccc(C)c3nc21 | inactive
COc1cc(C(=O)NNC(=O)c2ccccc2OCc2c(C)noc2C)cc(OC)c1OC | inactive
CCN1CCN(C(CC(C)C)c2nnnn2CS(=O)(=O)c2ccc(C)cc2)CC1 (stereo not drawn) | inactive
O=C1S/C(=C\c2ccc(O)c([N+](=O)[O-])c2)C(=O)N1c1ccccc1Cl | 33.6 µM (active)
O=C(Cn1cnc2ccccc21)Nc1cccc([N+](=O)[O-])c1 | inactive
CCOc1cc(/C=C2/C(=O)ON=C2C)cc(Br)c1O | inactive
CC(=O)OC[C@H]1O[C@@H](Oc2cc3ccc(=O)oc3cc2OC(C)=O)[C@H](OC(C)=O)[C@@H](OC(C)=O)[C@@H]1OC(C)=O | inactive
NC(=O)c1sc2nnc(-c3ccccc3)c(-c3ccccc3)c2c1N | inactive
CCC(C(=O)NCCc1ccccc1OC)n1nc(C)c2c(C)n(-c3ccccc3)nc2c1=O (stereo not drawn) | inactive
O=C(COC(=O)C1CC(=O)N(Cc2ccccc2)C1)Nc1cccc([N+](=O)[O-])c1 (stereo not drawn) | inactive
O=C1Nc2ccccc2/C1=C/c1c[nH]c(-c2ccccc2)n1 | inactive
Cc1cc(F)ccc1S(=O)(=O)Nc1ccccc1C(=O)Nc1ccccc1-c1nc2ccccc2[nH]1 | 39.8 µM (active)
O=C(NCc1ccccn1)c1cc2ccccn2n1 | inactive
O=S1(=O)C=C(Sc2nnc(-c3ccccc3)o2)c2ccccc21 | 11.2 µM (active)

SMILES | Potency
CCOc1nc(Nc2ccc([N+](=O)[O-])cc2)nc(NC(C)(C)C)n1 | inactive
O=c1c2nccnc2[nH]c(=S)n1Cc1ccccc1Cl | inactive
CNC(=O)/C(C#N)=C/c1c(N2CCN(c3ccccc3)CC2)nc2c(C)cccn2c1=O | inactive
CCC(=C(c1ccc(OC)cc1)c1ccc(OC)cc1)c1cn(CC(O)CN2CCN(C)CC2)c2ccccc12 (stereo not drawn) | 39.8 µM (active)
O=C(CCl)N(c1ccccc1)C1CCS(=O)(=O)C1 (stereo not drawn) | 17.8 µM (active)
CC(C)(C)c1ccc(/N=C2\SCC(=O)N2Cc2cccs2)cc1 | inactive
O=C(Nc1ccccc1)N(C1=NCCC1)c1ccccc1 | inactive
COc1ccc(CNC[C@@H](CCCCN(C)Cc2ccc(OC)cc2)N2C[C@H](c3ccccc3)N(CCc3ccc(Cl)c(Cl)c3)C(=O)C2=O)cc1 | 25.1 µM (active)
CC(C)c1ccc2c(c1)CCC1C(C)(CN)CCCC21C (stereo not drawn) | 39.8 µM (active)
Nc1[nH]c(C(=O)c2ccccc2)c(-c2ccc(F)cc2)c1C(=O)NCCc1c[nH]c2ccccc12 | 39.8 µM (active)
Cc1cccc(COC[C@H](CC(C)C)N2CCN(C(=O)c3ccc(C(C)(C)C)cc3)CCC2=O)c1 | 39.8 µM (active)
CCc1nc2ccc(C(=O)NCc3ccccc3OC)cn2c1N(C)Cc1ccc(OC)cc1 | 17.8 µM (active)
Fc1ccc(N2N=C(c3cccs3)CC2c2ccccc2)cc1 (stereo not drawn) | inactive
O=C(O)c1ccccc1Cc1nc(O)c2ccc(Cl)cc2n1 | inactive
COC/C=C/C1=CC2=CC(=O)C(C)(OC(=O)c3cnc4ccccc4n3)C(=O)C2=CN1Cc1ccccc1 (stereo not drawn) | 12.6 µM (active)
Cc1nn(C(=O)CCCC(=O)NCc2ccccc2)c2ccccc12 | inactive
O=C(Oc1cccc(C(=S)N2CCCCC2)c1)c1ccccc1 | inactive
Nc1nc(-c2ccccc2)c(N=Nc2ccccc2Cl)s1 | 31.6 µM (active)
C[C@@H]1CN([C@H](C)CO)C(=O)c2cccc(NC(=O)Nc3ccc(C(F)(F)F)cc3)c2O[C@H]1CN(C)S(=O)(=O)c1cccs1 | 28.2 µM (active)
CCOc1ccc(-c2nnc(SCC(=O)Nc3ccc4c(c3)c3ccccc3n4CC)n2N)cc1 | 31.6 µM (active)
Cc1ccccc1N=C(S)NNC(=O)c1cccc(Br)c1 | inactive
CCCn1c(SCc2nc(-c3ccccc3C)no2)nnc1-c1ccc(Cl)cc1 | 39.8 µM (active)
COc1ccc(/C=C/C(=O)Oc2ccc(/C=N/NC(=O)c3ccccc3)cc2)cc1OC | 31.6 µM (active)
Cc1c(N=C2N=C(NC(=O)Nc3ccc(Cl)cc3)c3ccccc32)c(=O)n(-c2ccccc2)n1C | inactive

SMILES | Potency
CC(=O)Nc1ccc(C2CC(c3ccc(Cl)cc3)=NN2c2ccccc2)cc1 (stereo not drawn) | inactive
CCOc1ccc(NC(=O)COc2ccc(C(=O)NCCc3ccccc3)cc2)cc1 | inactive
N=c1c(C(=O)NC2CCCC2)cc2c(=O)n3ccccc3nc2n1Cc1ccccc1 | inactive
CC(C)CC1c2[nH]c3ccccc3c2CCN1C(=O)CCC(=O)N(C)C (stereo not drawn) | inactive
N#CCC(=O)N/N=C/c1ccc(N2N=C(c3ccccc3)CC2c2ccccc2)cc1 (stereo not drawn) | inactive
CCOC(=O)C1(CCOC)CCCCC1=O (stereo not drawn) | inactive
CC(C(=O)N1CCOCCOCCOCCOCCOCC1)N1C(=O)c2ccccc2C1=O (stereo not drawn) | inactive
CCn1c(=N)c(C(=O)NCc2cccnc2)cc2c(=O)n3cc(C)ccc3nc21 | inactive
C=C(C)CSc1cc(C)c(C#N)c2nc3ccccc3n12 | inactive
COc1ccc(CN(C)C(S)=Nc2ccc(Cl)cc2)cc1 | inactive
COc1ccccc1/N=c1\oc2cc(O)ccc2cc1C(N)=O | inactive
Cn1c(C(=O)N2CCOCC2)cc2c(=O)n3ccccc3nc21 | inactive
O=C(NC(Cc1ccccc1)C(=O)Oc1ccc2c(C(F)(F)F)cc(=O)oc2c1)OCc1ccccc1 (stereo not drawn) | inactive
CCOC(=O)CNC(=O)C12CC3CC(C1)CC(c1ccc(C)cc1)(C3)C2 | inactive
Cc1ccc(C2C=C(c3ccc(Cl)cc3)Nc3nc(NC(=O)c4ccco4)nn32)cc1 (stereo not drawn) | inactive
Cc1cc(/C=C2/C(=N)N3C(c4ccccc4)=CSC3=NC2=O)c(C)n1-c1ccccc1 | inactive
Nc1c(Cl)cc(-c2nc3cc(C(=O)NCCO)ccc3c(O)c2O)cc1Cl | inactive
O=C1c2ccccc2S(=O)(=O)c2cc(N3CCC4(CC3)OCCO4)ccc21 | inactive
CCN(CC)Cc1cc(O)c(CN(CC)CC)cc1O | inactive
COC(=O)C1Cc2ccccc2CN1C(=O)CCl (stereo not drawn) | 42.3 µM (active)
N=c1c(C(=O)NC2CCCCC2)cc2c(=O)n3ccccc3nc2n1Cc1cccnc1 | inactive
CN1/C(=C\C(=O)c2cccc(S(=O)(=O)N3CCCCC3)c2)C(C)(C)c2ccccc21 | inactive
CSc1ccccc1NC(=O)CN(C)C(=O)CNc1ccc(C(F)(F)F)cc1[N+](=O)[O-] | inactive
CCOc1ccc2nc(NCCCNS(=O)(=O)c3ccc(C)cc3)c(C#N)cc2c1 | inactive

SMILES | Potency
CCCc1[nH]c2ccc(C#N)cc2c1CCC | 35.5 µM (active)
CC(=O)CC1OC(O)=C(Br)/C1=N/Cc1ccccc1 (stereo not drawn) | 20 µM (active)
O=[N+]([O-])c1ccc2c(c1)c1ccccc1n2CCO | inactive
CC(=O)c1ccccc1NC(=O)COC(=O)CN1C(=O)C2CCCCC2C1=O (stereo not drawn) | inactive
O=C(Cn1c(=O)c(=O)n(Cc2ccccc2)c2ccc(Cl)cc21)NCC1CCCO1 (stereo not drawn) | inactive
COC(=O)c1cc(N2CCN(C)CC2)nc2ccccc12 | inactive
COCOCCn1cc(CN2CCS(=O)(=O)N(Cc3ccc(-c4ccc(Cl)c(Cl)c4)cc3)C(C)C2=O)nn1 (stereo not drawn) | 22.4 µM (active)
Cc1ccc2nc(N3CCN(C(=O)CCC(=O)O)CC3)nc(-c3ccccc3)c2c1 | inactive
O=c1c2ccccc2[nH]c2ccc(F)cc12 | inactive
COc1ccc(CC(=O)NNC2=Nc3cccc4cccc2c34)cc1 | inactive
CCN(CC)CCCN(Cc1cc2cc3c(cc2nc1O)OCO3)C(S)=Nc1ccc(OC)cc1 | inactive
CCCNC1=C(N(C(C)=O)c2cccc(F)c2)C(=O)c2ccccc2C1=O | 31.6 µM (active)
CCN1C(=O)c2cccc3c(S(=O)(=O)NCc4cccnc4)ccc1c23 | inactive
Nc1cc(Cl)nc(N/N=C/c2c(O)ccc3ccccc23)n1 | inactive
N#Cc1cc2c(=O)n3ccccc3nc2n(-c2ccccc2Cl)c1=O | inactive
CCOC(=O)CNS(=O)(=O)c1ccc2c3c(cccc13)C(=O)N2CC | inactive
CC(C)c1cc(NCCOCCO)n2c(nc3ccccc32)c1C#N | inactive
C[C@@H]1CN([C@H](C)CO)C(=O)Cc2cc(NS(=O)(=O)c3ccc(Cl)cc3)ccc2O[C@H]1CN(C)Cc1ccc(C(F)(F)F)cc1 | 25.1 µM (active)
O=C1OCCN1C(=O)[C@H]1[C@H](c2ccc(Cl)cc2)C(c2ccc(F)cc2)=NN1c1ccc(Br)cc1 | inactive
Cc1cc(NCCCCO)n2c(nc3ccccc32)c1C#N | inactive
O=C(O)c1ccc(-n2cc(-c3cc4ccccc4oc3=O)nc2S)cc1 | inactive
